From PubChem BioAssay (NCI)
About 79,000 compounds went through this panel and 15% of them were active in at least one assay; those are over-represented in the sample as a whole. Values without a mark were called inactive. The source made the active and inactive calls. Rule as the data show it: active = growth inhibition above about 70%; inactive = the rest.

How the values were obtained:
[1] = NCI Yeast Anticancer Drug Screen. Data for the rad50 strain (AID 155);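 also: 0% = growth of vehicle-only cultures of the same strain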; conditions: S. cerevisiae rad50 strain growth inhibition; at 50.0 µM; active compounds read high
How it was run: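 Compounds were tested on a yeast strain with an engineered DNA damage repair alteration; the reported value is growth inhibition normalised to vehicle treatment.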

[2] = NCI Yeast Anticancer Drug Screen. Data for the mec2-1 strain (AID 157); conditions: S. cerevisiae mec2-1 strain, at 50.0 µM, active compounds read high
How it was run: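 mec2-1 yeast strain, carrying an alteration in DNA damage repair or cell cycle control, was exposed to compounds; growth inhibition was measured relative to vehicle-treated controls.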

[3] = NCI Yeast Anticancer Drug Screen. Data for the sgs1 mgt1 strain (AID 161);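 also: 0% = growth of cultures given vehicle only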; conditions: S. cerevisiae sgs1 mgt1 strain, at 50.0 µM, active compounds read high
How it was run: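 This yeast growth screen uses a strain with defined DNA-repair lesions; compound-treated growth is compared with vehicle-treated growth.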

[4] = NCI Yeast Anticancer Drug Screen. Data for the cln2 rad14 strain (AID 165);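 also: 0% = growth equal to vehicle treated cultures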; conditions: S. cerevisiae cln2 rad14 strain, at 50.0 µM, active compounds read high
How it was run: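 Yeast carrying cln2 and rad14 alterations (cell cycle control and DNA damage repair) were exposed to compounds. Growth inhibition was measured against vehicle-treated controls.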

[5] = NCI Yeast Anticancer Drug Screen. Data for the bub3 strain (AID 167); conditions: S. cerevisiae bub3 mutant strain, at 50.0 µM, active compounds read high
How it was run: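 Growth of a checkpoint-deficient yeast mutant is measured after compound exposure. Values represent inhibition relative to vehicle.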

[6] = NCI Yeast Anticancer Drug Screen. Data for the mlh1 rad18 strain (AID 175); conditions: S. cerevisiae mlh1 rad18 strain growth inhibition; at 50.0 µM; active compounds read high
How it was run: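 Growth inhibition of the yeast strain was measured after compound exposure and expressed relative to vehicle-treated controls. The strain carries defined defects in DNA damage repair.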

CN(C)/N=N/c1nc2c(c(=O)n(C)c(=O)n2C)n1CC(O)CO (configuration not stated)
growth inhibition [1]: 11.4% | growth inhibition [2]: 29% | growth inhibition [3]: 22.1% | growth inhibition [4]: -2.85% | growth inhibition [5]: 2% | growth inhibition [6]: 27.1%

CCc1nc(N)nc(N)c1-c1ccc(NCCN)c(N)c1
growth inhibition [1]: 3.4% | growth inhibition [2]: 6.35% | growth inhibition [3]: 5.15% | growth inhibition [4]: -6.05% | growth inhibition [5]: 12.2% | growth inhibition [6]: 8.5%

Cn1nc(-c2ccccc2)c2c(/C=C/c3ccc(F)cc3)onc2c1=O
growth inhibition [1]: -14.4% | growth inhibition [2]: -17.9% | growth inhibition [3]: 8.55% | growth inhibition [4]: 8.35% | growth inhibition [5]: 0.05% | growth inhibition [6]: -15.3%

COc1ccc(C2c3cc4c(cc3OC3(O)CCCC(=O)C23)OCO4)cc1 (configuration not stated)
growth inhibition [1]: -13.2% | growth inhibition [2]: 15.3% | growth inhibition [3]: 4.55% | growth inhibition [4]: -39.3% | growth inhibition [5]: 20.6% | growth inhibition [6]: -7.4%

COC(=O)C(C(=O)c1ccccc1)c1ccccc1 (configuration not stated)
growth inhibition [1]: 30.6% | growth inhibition [2]: 16.9% | growth inhibition [3]: 9.5% | growth inhibition [4]: 6.35% | growth inhibition [5]: 8.4% | growth inhibition [6]: 38.7%

COc1cccc(CNc2ncnc3nc[nH]c23)c1
growth inhibition [1]: 16.5% | growth inhibition [2]: 1.85% | growth inhibition [3]: 14.7% | growth inhibition [4]: 4% | growth inhibition [5]: -3.85% | growth inhibition [6]: 24.6%

O=C1NC(=S)S/C1=C/C=C/c1ccccc1[N+](=O)[O-]
growth inhibition [1]: 2.95% | growth inhibition [2]: 0.85% | growth inhibition [3]: -3.9% | growth inhibition [4]: -16.6% | growth inhibition [5]: 42.5% | growth inhibition [6]: -16.6%

CC1=NC(=Cc2ccc(O)cc2)C(=O)N1n1c(-c2ccccc2)nc2ccccc2c1=O
growth inhibition [1]: -4.7% | growth inhibition [2]: -10.3% | growth inhibition [3]: -5.35% | growth inhibition [4]: 2.6% | growth inhibition [5]: -10.8% | growth inhibition [6]: 3.45%

COc1ccccc1NC(=O)C(=O)C(c1cnc2ccc([N+](=O)[O-])cc2n1)[N+](=O)[O-] (configuration not stated)
growth inhibition [1]: 16.2% | growth inhibition [2]: -3.4% | growth inhibition [3]: 6.3% | growth inhibition [4]: 18.5% | growth inhibition [5]: 7.6% | growth inhibition [6]: -0.2%

CN(CC#N)CC#N
growth inhibition [1]: 19% | growth inhibition [2]: 9.6% | growth inhibition [3]: 8.75% | growth inhibition [4]: -1.6% | growth inhibition [5]: 20.1% | growth inhibition [6]: 0.3%

Cc1cccc2c(N)c3cccc(C(=O)NCC[N+](C)(C)[O-])c3nc12
growth inhibition [1]: 8.7% | growth inhibition [2]: -13.3% | growth inhibition [3]: 11.1% | growth inhibition [4]: 31% | growth inhibition [5]: 18.4% | growth inhibition [6]: 20.6%

COc1cc(C2c3cc4c(cc3[C@@H](Nc3ccc(C#N)cc3)C3COC(=O)[C@H]23)OCO4)cc(OC)c1O (some centres not stated)
growth inhibition [1]: 87.5% (active) | growth inhibition [2]: 89.7% (active) | growth inhibition [3]: 89.5% (active) | growth inhibition [4]: 85.5% (active) | growth inhibition [5]: 89% (active) | growth inhibition [6]: 88.3% (active)

CCOC(=O)CCCCCC(=O)OCC
growth inhibition [1]: 4% | growth inhibition [2]: 0.25% | growth inhibition [3]: -2.7% | growth inhibition [4]: 4.1% | growth inhibition [5]: 12.8% | growth inhibition [6]: 1.8%

CC(Cc1ccccc1)NN (configuration not stated)
growth inhibition [1]: 14.8% | growth inhibition [2]: 9.55% | growth inhibition [3]: 16.5% | growth inhibition [4]: 5.65% | growth inhibition [5]: 10.4% | growth inhibition [6]: 9.4%

O=C(CS(=O)(=O)Cc1ccccc1)N1CCOCC1
growth inhibition [1]: -9.4% | growth inhibition [2]: -13.3% | growth inhibition [3]: -6.55% | growth inhibition [4]: -3.8% | growth inhibition [5]: -3% | growth inhibition [6]: -27.5%

CCOC(=O)C(C)(C)Oc1ccc(N=[N+]=[N-])cc1
growth inhibition [1]: 13.1% | growth inhibition [2]: 9.15% | growth inhibition [3]: 41.5% | growth inhibition [4]: 4.35% | growth inhibition [5]: 5.8% | growth inhibition [6]: 19.6%

CNC(=S)C(N)CCCC1NC(=S)N(C)C1=O (configuration not stated)
growth inhibition [1]: 7% | growth inhibition [2]: 6.8% | growth inhibition [3]: -21.9% | growth inhibition [4]: 16.7% | growth inhibition [5]: 8.95% | growth inhibition [6]: 0.7%

CC(c1ccccc1)C1CC(=O)N(C)C1=O (configuration not stated)
growth inhibition [1]: 7.85% | growth inhibition [2]: -15% | growth inhibition [3]: 0.45% | growth inhibition [4]: -19.9% | growth inhibition [5]: -23.8% | growth inhibition [6]: 2.35%

O=c1c[n+](-c2ccccc2)[nH]o1
growth inhibition [1]: 41.2% | growth inhibition [2]: -12.1% | growth inhibition [3]: 22.1% | growth inhibition [4]: 5.5% | growth inhibition [5]: 7.7% | growth inhibition [6]: 27.5%

COc1cc2c(cc1OCc1ccccc1)C(c1cc(OC)c(OC)c(OC)c1)=C1C(=O)OCC1C2 (configuration not stated)
growth inhibition [1]: 9.4% | growth inhibition [2]: -1.1% | growth inhibition [3]: -16.4% | growth inhibition [4]: -7.2% | growth inhibition [5]: -1.25% | growth inhibition [6]: 1%

O=C(CCN1C(=O)c2ccccc2C1=O)c1cnc(N2C(=O)c3ccccc3C2=O)[nH]1
growth inhibition [1]: 15.6% | growth inhibition [2]: -4.45% | growth inhibition [3]: 11.4% | growth inhibition [4]: -22.4% | growth inhibition [5]: 18.9% | growth inhibition [6]: 2.5%

Cc1cc(Br)ccc1N=Cc1ccc(C=Nc2ccc(Br)cc2C)cc1
growth inhibition [1]: -6.75% | growth inhibition [2]: -17.6% | growth inhibition [3]: -11.8% | growth inhibition [4]: -2.5% | growth inhibition [5]: -3.65% | growth inhibition [6]: -0.2%

Cc1c(F)cccc1NC(=O)OC(C)C
growth inhibition [1]: 18.2% | growth inhibition [2]: -5.15% | growth inhibition [3]: -0.7% | growth inhibition [4]: -50.8% | growth inhibition [5]: 12.8% | growth inhibition [6]: 5.1%

C[N+](C)(N)CCS(N)(=O)=O
growth inhibition [1]: 0.15% | growth inhibition [2]: -9.8% | growth inhibition [3]: 5.6% | growth inhibition [4]: -22.4% | growth inhibition [5]: 26.7% | growth inhibition [6]: 0.5%

CC1C2c3ccccc3C(c3ccccc32)C1CN1C(CCO)COC1c1ccccc1 (configuration not stated)
growth inhibition [1]: 4.05% | growth inhibition [2]: 8.9% | growth inhibition [3]: -3.25% | growth inhibition [4]: -1.75% | growth inhibition [5]: 1.4% | growth inhibition [6]: 7.6%

C=C1CC/C=C(\C)C(=O)C(O)C2C1CC2(C)C (configuration not stated)
growth inhibition [1]: 14.9% | growth inhibition [2]: -13.7% | growth inhibition [3]: 67.2% | growth inhibition [4]: 16.4% | growth inhibition [5]: 23.9% | growth inhibition [6]: 78.8% (active)

Cc1ccccc1SC(c1ccccc1)(c1ccccc1)c1ccccc1
growth inhibition [1]: -11.2% | growth inhibition [2]: -25.3% | growth inhibition [3]: -0.2% | growth inhibition [4]: -6.55% | growth inhibition [5]: -6.1% | growth inhibition [6]: -37.8%

COc1cc2c(cc1OC)C(=O)C(C1=C(SC(=N)N)C(=O)c3cc(OC)c(OC)cc31)C2 (configuration not stated)
growth inhibition [1]: -7.4% | growth inhibition [2]: -21.9% | growth inhibition [3]: -7.75% | growth inhibition [4]: -0.65% | growth inhibition [5]: 2.85% | growth inhibition [6]: -2%

O=C(O)CCCCl
growth inhibition [1]: 12.3% | growth inhibition [2]: -7.8% | growth inhibition [3]: 16.2% | growth inhibition [4]: 13.7% | growth inhibition [5]: 12.7% | growth inhibition [6]: 26%

Cc1nnnn1-c1ccc([N+](=O)[O-])cc1
growth inhibition [1]: 8.45% | growth inhibition [2]: 8.35% | growth inhibition [3]: -1.5% | growth inhibition [4]: -17.6% | growth inhibition [5]: 0.75% | growth inhibition [6]: 7.4%

CC(=O)OCC1OC(SC2=NC(=O)/C(=C/c3ccccc3)S2)C(OC(C)=O)C(OC(C)=O)C1OC(C)=O (configuration not stated)
growth inhibition [1]: 40.2% | growth inhibition [2]: 35.4% | growth inhibition [3]: 55.4% | growth inhibition [4]: 15.8% | growth inhibition [5]: -4.1% | growth inhibition [6]: 43.8%

CC(=O)Nc1ccccc1C(C)=O
growth inhibition [1]: 5.45% | growth inhibition [2]: -7.25% | growth inhibition [3]: -10.2% | growth inhibition [4]: 10% | growth inhibition [5]: -8.05% | growth inhibition [6]: 4.85%

COC(=O)[C@@]1(C)/C(=N/NS(=O)(=O)c2ccc(C)cc2)CCC[C@@H]1C
growth inhibition [1]: 11.4% | growth inhibition [2]: -23% | growth inhibition [3]: -7.15% | growth inhibition [4]: 3.05% | growth inhibition [5]: -1.4% | growth inhibition [6]: -1.85%

COCCOCc1nc(C#N)c(N)o1
growth inhibition [1]: -6.6% | growth inhibition [2]: 2.6% | growth inhibition [3]: -36% | growth inhibition [4]: 13.8% | growth inhibition [5]: -24% | growth inhibition [6]: -66.2%

CN1CCC(C)(c2ccccc2)C(=O)C1 (configuration not stated)
growth inhibition [1]: 2% | growth inhibition [2]: 3.85% | growth inhibition [3]: 11% | growth inhibition [4]: -28.6% | growth inhibition [5]: -10.3% | growth inhibition [6]: 12.7%

CCN(CC)c1nc2ccccc2o1
growth inhibition [1]: -16.9% | growth inhibition [2]: 16% | growth inhibition [3]: 3.7% | growth inhibition [4]: -36.8% | growth inhibition [5]: -19.9% | growth inhibition [6]: -9.2%

c1ccc(CCc2cccnc2)nc1
growth inhibition [1]: 26% | growth inhibition [2]: -4.5% | growth inhibition [3]: -21.6% | growth inhibition [4]: 50% | growth inhibition [5]: -6.1% | growth inhibition [6]: -1.7%

Cc1ccc(OC(=O)NC(C)(C)C)cc1
growth inhibition [1]: 0.8% | growth inhibition [2]: -18.9% | growth inhibition [3]: 11.2% | growth inhibition [4]: -35.1% | growth inhibition [5]: 11.8% | growth inhibition [6]: -12.5%

Fc1ccc(C(=C(c2ccc(F)cc2)c2ccc(F)cc2)c2ccc(F)cc2)cc1
growth inhibition [1]: 45.5% | growth inhibition [2]: -15.2% | growth inhibition [3]: 36.9% | growth inhibition [4]: 9.55% | growth inhibition [5]: 0.1% | growth inhibition [6]: 7%

CCN(CC)c1nc(C(N)=O)c([N+](=O)[O-])c(N(CC)CC)n1
growth inhibition [1]: -9.7% | growth inhibition [2]: -3.4% | growth inhibition [3]: 14.1% | growth inhibition [4]: -14.2% | growth inhibition [5]: -17.9% | growth inhibition [6]: -0.5%

Cc1cc(=O)c2cc(N=Cc3ccc(N(C)C)cc3)ccc2o1
growth inhibition [1]: 5.25% | growth inhibition [2]: -10.9% | growth inhibition [3]: -16.8% | growth inhibition [4]: 17.1% | growth inhibition [5]: 0.75% | growth inhibition [6]: 16.1%

CCSc1ccc(N=[N+]([O-])c2ccc(SCC)c(Cl)c2)cc1Cl
growth inhibition [1]: -5.6% | growth inhibition [2]: 10.8% | growth inhibition [3]: 1.65% | growth inhibition [4]: -17.1% | growth inhibition [5]: -4.6% | growth inhibition [6]: 9.3%
